VLA-4 inh = inhibition in a human VLA-4 binding assay; inhibition, % (about 7 µM as worked out from the volumes in the protocol); VLA-4 expressing cells, ligand binding flow cytometry; P13612; hit rate 0.2% among 330,000; AID 2557; in the data active means inhibition above about 50%
ABCB6 inh 2 = inhibitors of human ABC transporter ABCB6. K562-ABCB6 porphyrin accumulation, flow cytometry, 1 h; hits give low values. fluorescence ratio to DMSO, % at 10 µM. hit rate 0.19% among 360,000. AID 602162;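 active means fluorescence ratio to DMSO below 75%, the collection mean minus 3 SD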;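 further: signal is porphyrin accumulated inside mitochondria; 100% equals median channel fluorescence of DMSO control wells; lower ratio means ABCB6 inhibition with less porphyrin fluorescence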
PG9 Ab binder = binds the HIV-1 gp120 antibody PG9; TR-FRET gp120-PG9 antibody binding; inhibition, % at 6.7 µM; hit rate 0.43% among 360,000; in the data active means inhibition above about 8.5%
NR1D1 modulator = Rev-erb alpha (human) modulation; P20393; Rev-erbα–FITC-DNA binding, fluorescence polarization, 90 min; activity, % at 10 µM; hit rate 0.79% among 370,000; AID 1259318;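 active means activity above about 14%, limit read from the data; passing the limit was not always enough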;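 further: 0% = DMSO wells with 35 nM protein and 100% = DMSO wells with 750 nM protein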
Target sequence (P20393 whole entry, looked up): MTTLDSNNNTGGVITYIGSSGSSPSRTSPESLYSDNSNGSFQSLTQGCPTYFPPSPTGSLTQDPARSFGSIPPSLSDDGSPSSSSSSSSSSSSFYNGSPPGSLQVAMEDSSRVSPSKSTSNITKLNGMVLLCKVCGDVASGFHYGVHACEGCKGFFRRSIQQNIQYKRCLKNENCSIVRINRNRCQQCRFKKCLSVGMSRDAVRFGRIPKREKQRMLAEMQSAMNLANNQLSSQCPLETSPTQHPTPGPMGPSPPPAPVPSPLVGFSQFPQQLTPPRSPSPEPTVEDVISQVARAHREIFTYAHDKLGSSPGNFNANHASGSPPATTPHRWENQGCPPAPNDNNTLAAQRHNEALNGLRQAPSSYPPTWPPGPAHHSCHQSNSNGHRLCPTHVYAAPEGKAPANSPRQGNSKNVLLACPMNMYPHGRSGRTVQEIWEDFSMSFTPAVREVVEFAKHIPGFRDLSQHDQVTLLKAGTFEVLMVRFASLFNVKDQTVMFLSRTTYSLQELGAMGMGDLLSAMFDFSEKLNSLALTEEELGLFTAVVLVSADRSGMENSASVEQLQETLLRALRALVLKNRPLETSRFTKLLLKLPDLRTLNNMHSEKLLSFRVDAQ
Granule exo inh = blocks lytic granule exocytosis; TALL-104 LAMP-1 surface exposure, flow cytometry; cells stimulated with thapsigargin and PMA; hit rate 0.66% among 360,000; inhibition, % at 10 µM; AID 651702;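 active means inhibition above about 55%, limit read from the data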
VLA-4 allo CP = confirmation of allosteric modulators of human VLA-4 integrin; shares compounds with VLA-4 inh; U937 cells, HUTS-21 LIBS mAb binding, flow cytometry; LDV ligand present at threefold Kd; inhibition, % at 6.7 µM; hit rate 2% among 1,300; in the data active means inhibition above about 40%;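 further: 0% = ligand without compound and 100% = no ligand background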
Starred values were filed as active, the others as inactive; i = inactive; . = no result given. Rows were chosen to be rich in hits. Some 2% of all compounds tested hit in one or more screens of this group.

SMILES | VLA-4 inh | ABCB6 inh 2 | PG9 Ab binder | NR1D1 modulator | Granule exo inh | VLA-4 allo CP
O=C(CCc1ccc(S(=O)(=O)N2CCOCC2)cc1)Nc1ccccc1F | 56.2* | 97.0 | -1.1 | -3.9 | 1.0 | 2.0
CC(C)[C@H](N)C(=O)O | . | . | . | -7.1 | . | .
Cc1ccccc1CN[C@@H]1CC[C@@]23CCCN2C(=O)CCC[C@H]3C1 | . | . | . | -4.5 | . | .
FC(F)(F)C(F)(F)C(F)(F)C(F)(F)C(F)(F)C(F)(F)F | . | . | . | -6.1 | . | .
N#C/C(=C\C1=C(N2CCOCC2)C(=C\c2ccc(Cl)cc2)/CC1)C(=O)Nc1ccccc1F | i | i | 1.9 | 8.7 | 1.2 | .
Cc1ccccc1NC(=O)c1ccc2nc(N3CCOCC3)sc2c1 | 17.8 | 96.0 | -0.5 | -3.4 | 10.0 | 8.4
CCOC(=O)c1cnc(SC)nc1Sc1ccccc1Cl | 5.5 | 96.0 | -1.1 | 4.7 | -1.3 | .
COC(=O)C1=C(C)N(Cc2cccc(C(F)(F)F)c2)C(=NCc2cc(OC)c(OC)c(OC)c2)NC1c1ccc(F)cc1 (stereo not drawn) | . | . | -0.7 | -7.2 | . | .
Cc1ccc(C(=O)NC(=S)Nc2ccc(NC(=O)c3cccc(Cl)c3)cc2)cc1 | 47.2 | 96.0 | -0.8 | -2.4 | 1.4 | 7.8
Cc1ccccc1C1CCC2(CCC(=O)N2CC[C@@H](O)c2ccccc2)CC1 (stereo partly drawn) | . | . | . | 6.8 | . | .
COc1ccc(C(=O)Nc2c(O)ccc3ccccc23)cc1 | -6.3 | 99.0 | -0.1 | -1.4 | 7.3 | .
COC(=O)c1cc(C(=O)Nc2nnc(CC(C)(C)C)s2)cc([N+](=O)[O-])c1 | 51.1* | 88.0 | 0.0 | 5.2 | -7.3 | -1.2
CCc1ccccc1NC(=O)c1cc(C)nn1-c1ccccc1 | . | . | . | -4.0 | . | .
Cc1cccc(NC(=O)C2CCN(C(=O)c3ccc(Cl)cc3)CC2)n1 | 1.4 | 101.0 | 2.6 | -0.7 | 5.0 | -1.6
O=c1c2[nH]c3ccc(Br)cc3c2ncn1CCCn1ccnc1 | 2.7 | 104.0 | 0.4 | -2.7 | 2.6 | 7.2
Cc1ccc(C(=O)c2cc([N+](=O)[O-])ccc2N2CCOCC2)cc1C | 18.1 | 99.0 | -1.6 | 7.8 | 4.9 | 6.7
CCCC1CCC2(CC1)CCC2OC(=O)Nc1c(OC)cccc1OC (stereo not drawn) | . | . | . | -8.9 | . | .
COC(=O)C1=C(C)N(Cc2ccccc2C(F)(F)F)C(=NCc2ccccc2)NC1c1cccc(C(F)(F)F)c1 (stereo not drawn) | . | . | -1.6 | -3.4 | . | .
Cc1ccc(-c2cc(C(=O)N3CCN(C4CCS(=O)(=O)C4)CC3)c3ccccc3n2)cc1 (stereo not drawn) | -12.3 | 91.0 | -1.4 | 1.2 | -4.6 | -11.0
CCN(CC)c1ccc(C2CC(=O)Nc3cc(OC)c(OC)cc32)cc1 (stereo not drawn) | 2.9 | 93.0 | -0.4 | -0.9 | 0.4 | 3.5
COc1ccc(C2CC(=O)Nc3cc(OC)c(OC)cc32)cc1Br (stereo not drawn) | 8.1 | 105.0 | -0.5 | 2.5 | -1.6 | 6.3
CCC(=O)c1cn(CC(=O)Nc2c(C)cccc2C)c2ccccc12 | 13.6 | 89.0 | 3.8 | -2.8 | -8.4 | 7.4
CC[C@H]1OC(=O)[C@H](C)[C@@H](O[C@H]2C[C@@](C)(OC)[C@@H](O)[C@H](C)O2)[C@H](C)[C@@H](O[C@@H]2O[C@H](C)C[C@H](N(C)C)[C@H]2O)[C@](C)(O)C[C@@H](C)/C(=N\OCOCCOC)[C@H](C)[C@@H](O)[C@]1(C)O | . | . | . | -1.0 | . | .
O=C(NCCc1ccc(F)cc1)c1ccc([N+](=O)[O-])cc1 | 5.1 | 101.0 | 0.1 | 4.8 | 0.4 | .
CCOC(=O)CC[C@@]1(C(=O)OCC)C[C@@H](CC(=O)NCCCOC)C(=O)N2CCCC=C21 | . | . | . | 0.0 | . | .
SMILES | VLA-4 inh | ABCB6 inh 2 | PG9 Ab binder | NR1D1 modulator | Granule exo inh | VLA-4 allo CP
CCN(CC)C(=O)c1cc(-c2ccc3c(c2)OCO3)on1 | 55.2* | 98.0 | -3.3 | 1.3 | -7.1 | -5.5
COCc1cc(N2CCN(C(=O)OC(C)(C)C)C[C@@H]2C)ccc1Br | . | . | -2.2 | -5.9 | . | .
Cc1cccc2c(CCNC(=O)c3ccc([N+](=O)[O-])cc3)c[nH]c12 | 68.1* | 98.0 | -0.4 | 0.0 | -0.6 | 17.6
COc1ccc(CN(CCN2CCOCC2)C(=O)c2cc(F)cc(F)c2)cc1OC | . | . | . | 0.5 | . | .
CC1=C(C(=O)OCC2CCCO2)C(c2ccncc2)C2=C(CCCC2=O)N1 (stereo not drawn) | 92.0* | 129.0 | 0.3 | 1.8 | -0.1 | 0.7
COc1ccc(C)cc1NC(=O)NCc1ccc(F)cc1 | 40.2 | 97.0 | -3.6 | 2.1 | -9.7 | -2.0
Nc1ccn([C@@H]2O[C@H](CO)[C@@H](O)[C@@H]2O)c(=O)n1 | 53.3* | 100.0 | -1.4 | 1.3 | -3.1 | 8.4
Cc1ccc(NC(=O)CN(c2ccc(C)cc2)S(=O)(=O)c2cccc3nonc23)cc1 | 26.9 | 105.0 | 0.4 | 8.4 | -4.2 | 0.0
C=C1[C@H](C)CN(S(=O)C(C)(C)C)[C@H]1CCO (stereo partly drawn) | . | . | 0.5 | -4.0 | . | .
C[C@@H]1ON(C)[C@H]2C[C@H]3c4cc(N5CCCCC5)ccc4CCN3C[C@@H]12 | . | . | -1.8 | 0.7 | . | .
COc1ccc(N=C2Sc3ccccc3[C@@H]3C[C@H]4[C@H](CON4C)CN23)c(OC)c1 | . | . | -0.7 | -3.2 | . | .
O=C1CN(S(=O)(=O)c2cc(Br)ccc2Br)CCN1 | -5.9 | 99.0 | -1.5 | 1.9 | 0.1 | .
COC1=CC(=O)CC(C)C12Oc1c(Cl)c(OC)cc(OC)c1C2=O (stereo not drawn) | -7.3 | 94.0 | -0.3 | 2.7 | 3.5 | .
Cc1cc(C)cc(N(CC(=O)NC2CCC(C)CC2)S(=O)(=O)c2ccc(C)c(C)c2)c1 (stereo not drawn) | . | . | . | -3.3 | . | .
Cc1cc(SCCC(=O)O)nc2ccccc12 | 16.3 | 103.0 | 5.2 | -1.8 | 1.2 | .
COc1ccccc1NC(=O)CN(c1ccc(C)cc1)S(=O)(=O)c1c(C)n[nH]c1C | -7.5 | 93.0 | -0.3 | 2.3 | -1.2 | -0.8
CCOC(=O)CSc1ccc2nnc(-c3cccs3)n2n1 | 51.0* | 99.0 | 0.7 | 2.9 | 0.0 | 15.7
CNC(=S)N/N=C/c1c(C)nn(-c2cccc(Cl)c2)c1Cl | 40.2 | 91.0 | -2.1 | 0.1 | 2.9 | 7.0
COC1=CC(=O)C[C@@H](C)[C@]12Oc1c(Cl)c(OC)cc(OC)c1C2=O | 54.2* | 94.0 | -1.3 | 2.8 | -2.0 | 6.7
COC(=O)[C@]12C[C@H](CC(=O)NCCC(C)C)C(=O)N(Cc3ccccc3)C1=C[C@H](COCc1ccccc1)O[C@@H]2C | . | . | . | 3.1 | . | .
Cc1cc(N2CCN(C)CC2)nc2ccc(NC(=S)NCCN3CCc4ccccc4C3)cc12 | -2.0 | 95.0 | -0.3 | -7.1 | 10.5 | .
C/C=C/C=C/C(=O)N1C[C@H](C)N(C)C[C@H]1C | . | . | . | -5.1 | . | .
COc1cccc(C(=O)N[C@@H](CC(C)C)C(=O)N2CCC[C@H]2C(=O)NCc2ccccc2)c1 | . | . | -1.4 | -6.9 | . | .
FC(F)(F)c1nnc(-c2ccccc2)nc1Sc1ccc(Cl)cc1 | 72.1* | 101.0 | 1.0 | -6.0 | 52.4 | 50.0*

High-throughput results deposited in PubChem by several laboratories.
